The supplement of paper PMC10849652
Targets with a hit are over-represented here; the source holds about 8,800 in all. About 0.5% of all pairs of compound and target were hits.

Key:
Assay in all cases: log2 fold change, soluble protein after heating vs DMSO (PISA); higher = thermal stabilisation; K562 lysate, 10 uM; active = over 0.2 and 3.5 SD of the protein, either way, in both replicates (recomputed)
[1] = compound: CCCS(=O)(=O)Nc1ccc(F)c(C(=O)c2c[nH]c3ncc(-c4ccc(Cl)cc4)cc23)c1F [vemurafenib]
Procedure, shortened: (§1)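 Pellets of K562 cells were dounce-homogenised in PBS pH 7.4 with 1 mM MgCl2, and the crude extract was held at 1 mg/mL protein for a 30 min treatment with 10 μM compound. Aliquots were heated for 3 min over 48°C-58°C and pooled before NP-40 was added to 0.5% at 4°C. The supernatant from 21,000xg for 90 min was quantified by TMTpro 16plex LC-MS/MS with channel sums equalised. Values are reported from duplicates as log-two fold change in thermal stability relative to solvent controls.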

[2] = compound: CCCS(=O)(=O)Nc1ccc(F)c(C(=O)c2c[nH]c3ncc(Cl)cc23)c1F
Procedure, shortened: as §1

[3] = compound: CCN(CCCOc1ccc2c(Nc3cc(CC(=O)Nc4cccc(F)c4)[nH]n3)ncnc2c1)CCOP(=O)(O)O [barasertib]
Procedure, shortened: as §1

[4] = compound: CC[C@@H]1C(=O)N(C)c2cnc(Nc3ccc(C(=O)NC4CCN(C)CC4)cc3OC)nc2N1C1CCCC1
Procedure, shortened: as §1

[5] = compound: CC[C@@H]1C(=O)N(C)c2cnc(Nc3ccc(C(=O)N[C@H]4CC[C@H](N5CCN(CC6CC6)CC5)CC4)cc3OC)nc2N1C(C)C [volasertib]
Procedure, shortened: as §1

[6] = compound: CCn1c(C(=O)N(C2CC2)C2CC2)cc2c3c(ncn3C)c(Nc3cc(C)n(C)n3)nc21
Procedure, shortened: as §1

[7] = compound: CN1CCN(CCOc2cc(OC3CCOCC3)c3c(Nc4c(Cl)ccc5c4OCO5)ncnc3c2)CC1 [saracatinib]
Procedure, shortened: as §1

[8] = compound: CN1CCN(c2nc(C3=C(c4c[nH]c5ccccc45)C(=O)NC3=O)c3ccccc3n2)CC1 [sotrastaurin]
Procedure, shortened: as §1

[9] = compound: CN1CCc2c(c3ccccc3n2Cc2ccc(C(=O)NO)cc2)C1 [Tubastatin A]
Procedure, shortened: as §1

[10] = compound: CNC(=O)C1=CC=CC=C1NC2=NC(=NC=C2Cl)NC3=C(C=C(C=C3)N4CCOCC4)OC
Procedure, shortened: as §1

[11] = compound: CNC(=O)c1ccc(Nc2ncc(C(F)(F)F)c(NCc3nccnc3N(C)S(C)(=O)=O)n2)cc1 [defactinib]
Procedure, shortened: as §1

[12] = compound: CNc1nc(-c2ccc3c(N)n[nH]c3c2)cc(N2C[C@@H](C(=O)NC3CCCCC3)CC[C@H]2C)n1
Procedure, shortened: as §1

[13] = compound: COC(=O)N[C@@H](C)CNc1nccc(-c2cn(C(C)C)nc2-c2cc(Cl)cc(NS(C)(=O)=O)c2F)n1 [encorafenib]
Procedure, shortened: as §1

[14] = compound: COC(=O)[C@H](CCSC)NC(=O)C1=C(C=C(C=C1)NC[C@H](CS)N)C2=CC=CC=C2
Procedure, shortened: as §1

[15] = compound: COc1cc(Nc2ncc3c(n2)-c2ccc(Cl)cc2C(c2c(F)cccc2OC)=NC3)ccc1C(=O)O [alisertib]
Procedure, shortened: as §1

[16] = compound: COc1cc2nc(-c3cc(F)ccc3O)nc(N[C@@H]3CNC[C@H]3C(C)(C)O)c2cc1OC
Procedure, shortened: as §1

[17] = compound: COc1cc2ncnc(Nc3ccc(F)c(Cl)c3)c2cc1OCCCN1CCOCC1 [gefitinib]
Procedure, shortened: as §1

[18] = compound: CCn1cc(-c2ccnc3[nH]c(-c4cccc(CN(C)C)c4)cc23)c(-c2ccc(NC(=O)N(C)C)cc2)n1
Procedure, shortened: as §1

[19] = compound: CN1CCC(CNc2ccc3ncc(-c4cccc(OC(F)(F)F)c4)n3n2)CC1
Procedure, shortened: as §1

[20] = compound: CN1CC[C@H](c2c(O)cc(O)c3c(=O)cc(-c4ccccc4Cl)oc23)[C@H](O)C1 [alvocidib]
Procedure, shortened: as §1

Measured: log2 fold change

RBBP7 (UniProt Q16576)
UniProt Q16576, sequence (Q16576 whole entry, looked up): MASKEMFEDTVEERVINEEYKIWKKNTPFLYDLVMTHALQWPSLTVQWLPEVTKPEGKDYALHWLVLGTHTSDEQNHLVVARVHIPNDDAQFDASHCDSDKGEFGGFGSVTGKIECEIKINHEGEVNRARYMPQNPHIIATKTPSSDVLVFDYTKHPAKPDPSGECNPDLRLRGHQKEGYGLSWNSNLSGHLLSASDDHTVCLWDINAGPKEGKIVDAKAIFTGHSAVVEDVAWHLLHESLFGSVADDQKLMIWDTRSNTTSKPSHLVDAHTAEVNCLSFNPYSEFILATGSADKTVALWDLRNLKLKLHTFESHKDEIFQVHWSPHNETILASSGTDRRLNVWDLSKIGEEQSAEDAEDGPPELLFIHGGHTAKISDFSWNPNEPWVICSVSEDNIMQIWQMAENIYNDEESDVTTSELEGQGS
inactive: [1] 0.044 | [2] -0.021 | [3] -0.072 | [4] -0.017 | [5] -0.004 | [6] -0.002 | [7] 0.021 | [8] 0.043 | [9] -0.005 | [10] 0.006 | [11] -0.018 | [12] -0.125 | [13] 0.032 | [14] -0.021 | [15] 0.014 | [16] -0.003 | [17] 0.006

REL isoform 2 (UniProt Q04864)
UniProt Q04864, sequence (Q04864 whole entry, looked up): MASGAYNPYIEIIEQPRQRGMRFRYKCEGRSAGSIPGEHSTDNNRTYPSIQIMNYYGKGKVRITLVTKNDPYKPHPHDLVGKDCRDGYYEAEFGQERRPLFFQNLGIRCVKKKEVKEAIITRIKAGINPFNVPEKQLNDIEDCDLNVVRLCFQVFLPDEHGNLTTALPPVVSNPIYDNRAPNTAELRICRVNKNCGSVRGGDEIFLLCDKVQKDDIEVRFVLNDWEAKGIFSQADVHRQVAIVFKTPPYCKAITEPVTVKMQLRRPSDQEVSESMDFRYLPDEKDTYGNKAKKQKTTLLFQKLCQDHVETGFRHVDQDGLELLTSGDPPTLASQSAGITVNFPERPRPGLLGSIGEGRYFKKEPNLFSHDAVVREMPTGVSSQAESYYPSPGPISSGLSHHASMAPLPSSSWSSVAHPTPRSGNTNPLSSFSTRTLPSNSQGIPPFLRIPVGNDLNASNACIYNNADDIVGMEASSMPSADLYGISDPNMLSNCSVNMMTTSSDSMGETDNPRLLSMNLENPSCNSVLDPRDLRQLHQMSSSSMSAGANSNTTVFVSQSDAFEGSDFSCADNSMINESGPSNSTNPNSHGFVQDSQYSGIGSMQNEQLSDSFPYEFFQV
inactive: [1] -0.035 | [2] 0.017 | [3] 0.033 | [4] 0.049 | [5] -0.032 | [6] 0.025 | [18] 0.02 | [19] -0.174 | [7] -0.002 | [8] -0.022 | [20] 0.061 | [9] -0.126 | [10] 0.003 | [11] 0.023 | [12] -0.056 | [13] 0.012 | [14] 0.029 | [15] -0.003 | [16] -0.019 | [17] 0.029

RAB27A (UniProt P51159)
UniProt P51159, sequence (P51159 whole entry, looked up): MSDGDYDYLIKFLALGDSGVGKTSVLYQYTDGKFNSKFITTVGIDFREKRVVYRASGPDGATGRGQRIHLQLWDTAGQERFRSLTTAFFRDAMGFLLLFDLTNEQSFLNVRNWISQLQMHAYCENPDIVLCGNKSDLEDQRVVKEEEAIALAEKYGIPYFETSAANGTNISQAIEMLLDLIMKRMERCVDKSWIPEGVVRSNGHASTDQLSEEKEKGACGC
inactive: [1] -0.037 | [2] -0.024 | [3] 0.012 | [4] -0.056 | [5] -0.082 | [6] 0.034 | [19] -0.048 | [7] 0.021 | [8] 0.001 | [20] 0.087 | [9] -0.083 | [10] 0.047 | [11] -0.001 | [12] -0.131 | [13] 0.027 | [14] 0.016 | [15] -0.004 | [16] 0.041 | [17] 0.068
active: [18] 0.679

RAB21 (UniProt Q9UL25)
UniProt Q9UL25, sequence (Q9UL25 whole entry, looked up): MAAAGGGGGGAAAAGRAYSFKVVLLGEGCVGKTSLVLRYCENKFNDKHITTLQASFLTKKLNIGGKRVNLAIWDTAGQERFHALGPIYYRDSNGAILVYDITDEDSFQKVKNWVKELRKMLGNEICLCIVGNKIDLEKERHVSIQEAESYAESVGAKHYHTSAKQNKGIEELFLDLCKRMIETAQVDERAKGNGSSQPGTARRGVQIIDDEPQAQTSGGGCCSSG
active: [18] 0.262
inactive: [1] -0.038 | [2] -0.005 | [3] 0.041 | [4] 0.005 | [5] -0.006 | [6] 0.008 | [19] -0.06 | [7] 0.029 | [8] -0.021 | [20] 0.069 | [9] 0.034 | [10] 0.048 | [11] -0.025 | [12] 0.026 | [13] 0.005 | [14] -0.072 | [15] 0.015 | [16] 0.013 | [17] 0.003

RTTN (UniProt Q86VV8)
UniProt Q86VV8, sequence (Q86VV8 whole entry, looked up): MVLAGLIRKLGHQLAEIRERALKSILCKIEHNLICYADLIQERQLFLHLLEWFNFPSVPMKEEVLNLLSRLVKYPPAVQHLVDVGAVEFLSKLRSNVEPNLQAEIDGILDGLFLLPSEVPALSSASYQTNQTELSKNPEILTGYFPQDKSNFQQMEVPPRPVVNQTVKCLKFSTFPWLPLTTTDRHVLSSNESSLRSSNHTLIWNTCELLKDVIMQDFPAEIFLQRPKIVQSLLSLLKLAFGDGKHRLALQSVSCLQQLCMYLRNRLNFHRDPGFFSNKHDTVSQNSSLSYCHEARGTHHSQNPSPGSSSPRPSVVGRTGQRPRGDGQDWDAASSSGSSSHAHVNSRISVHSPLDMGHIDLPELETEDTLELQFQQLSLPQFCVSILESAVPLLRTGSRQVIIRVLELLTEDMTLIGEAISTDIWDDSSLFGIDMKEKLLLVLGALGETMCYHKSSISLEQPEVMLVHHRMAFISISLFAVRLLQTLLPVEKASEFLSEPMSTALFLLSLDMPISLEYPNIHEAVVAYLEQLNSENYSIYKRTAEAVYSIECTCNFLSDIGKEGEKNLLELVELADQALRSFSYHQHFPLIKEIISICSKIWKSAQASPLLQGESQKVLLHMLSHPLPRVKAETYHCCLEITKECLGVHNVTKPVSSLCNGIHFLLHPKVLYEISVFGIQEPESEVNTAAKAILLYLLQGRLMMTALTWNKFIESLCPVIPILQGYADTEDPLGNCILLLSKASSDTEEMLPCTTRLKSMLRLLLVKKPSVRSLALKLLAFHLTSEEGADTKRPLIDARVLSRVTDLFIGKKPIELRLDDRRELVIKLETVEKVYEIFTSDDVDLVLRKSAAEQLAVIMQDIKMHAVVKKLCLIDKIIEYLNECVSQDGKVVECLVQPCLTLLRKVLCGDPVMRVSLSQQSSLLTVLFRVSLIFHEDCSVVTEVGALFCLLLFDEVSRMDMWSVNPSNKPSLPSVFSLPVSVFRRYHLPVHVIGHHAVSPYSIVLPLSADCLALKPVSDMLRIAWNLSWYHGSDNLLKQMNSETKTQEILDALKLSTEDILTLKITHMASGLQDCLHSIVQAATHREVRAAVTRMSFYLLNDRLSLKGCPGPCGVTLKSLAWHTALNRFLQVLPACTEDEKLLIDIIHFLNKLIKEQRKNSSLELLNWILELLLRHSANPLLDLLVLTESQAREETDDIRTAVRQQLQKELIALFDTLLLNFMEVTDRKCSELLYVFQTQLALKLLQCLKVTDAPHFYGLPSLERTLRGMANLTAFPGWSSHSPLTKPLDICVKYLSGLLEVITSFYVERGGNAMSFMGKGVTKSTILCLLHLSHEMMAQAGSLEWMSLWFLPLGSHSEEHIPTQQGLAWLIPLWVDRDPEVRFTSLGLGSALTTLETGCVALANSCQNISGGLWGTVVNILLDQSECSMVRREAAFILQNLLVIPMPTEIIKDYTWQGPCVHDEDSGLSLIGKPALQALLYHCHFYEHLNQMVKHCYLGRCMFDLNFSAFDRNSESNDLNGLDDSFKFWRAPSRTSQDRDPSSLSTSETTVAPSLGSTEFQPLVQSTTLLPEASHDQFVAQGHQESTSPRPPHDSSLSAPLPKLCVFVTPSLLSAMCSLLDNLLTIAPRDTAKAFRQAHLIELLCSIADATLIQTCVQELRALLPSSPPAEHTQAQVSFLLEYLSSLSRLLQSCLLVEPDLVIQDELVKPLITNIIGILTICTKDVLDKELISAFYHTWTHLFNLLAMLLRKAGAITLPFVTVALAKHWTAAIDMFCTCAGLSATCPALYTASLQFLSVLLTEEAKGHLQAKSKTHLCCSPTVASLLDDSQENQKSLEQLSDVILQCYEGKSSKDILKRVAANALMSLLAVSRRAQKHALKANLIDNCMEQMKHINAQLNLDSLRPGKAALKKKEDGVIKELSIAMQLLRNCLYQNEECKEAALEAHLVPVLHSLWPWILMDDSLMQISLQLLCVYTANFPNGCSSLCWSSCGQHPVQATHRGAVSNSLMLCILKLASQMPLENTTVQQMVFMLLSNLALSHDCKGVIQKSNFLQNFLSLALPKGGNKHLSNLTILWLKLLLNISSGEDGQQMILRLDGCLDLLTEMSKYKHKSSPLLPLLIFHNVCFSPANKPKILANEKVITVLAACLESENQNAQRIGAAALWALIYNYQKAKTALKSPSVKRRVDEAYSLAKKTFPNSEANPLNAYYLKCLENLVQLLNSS
inactive: [1] 0.066 | [2] 0.011 | [3] 0.043 | [4] -0.101 | [5] -0.293 | [6] 0.099 | [18] -0.347 | [19] -0.316 | [7] 0.047 | [20] 0.088 | [9] -0.242 | [10] 0.082 | [11] 0.401 | [12] 0.018 | [13] 0.069 | [14] -0.085 | [15] -0.002 | [16] -0.301 | [17] 0.049

SAMD4A (UniProt Q9UPU9)
UniProt Q9UPU9, sequence (Q9UPU9 whole entry, looked up): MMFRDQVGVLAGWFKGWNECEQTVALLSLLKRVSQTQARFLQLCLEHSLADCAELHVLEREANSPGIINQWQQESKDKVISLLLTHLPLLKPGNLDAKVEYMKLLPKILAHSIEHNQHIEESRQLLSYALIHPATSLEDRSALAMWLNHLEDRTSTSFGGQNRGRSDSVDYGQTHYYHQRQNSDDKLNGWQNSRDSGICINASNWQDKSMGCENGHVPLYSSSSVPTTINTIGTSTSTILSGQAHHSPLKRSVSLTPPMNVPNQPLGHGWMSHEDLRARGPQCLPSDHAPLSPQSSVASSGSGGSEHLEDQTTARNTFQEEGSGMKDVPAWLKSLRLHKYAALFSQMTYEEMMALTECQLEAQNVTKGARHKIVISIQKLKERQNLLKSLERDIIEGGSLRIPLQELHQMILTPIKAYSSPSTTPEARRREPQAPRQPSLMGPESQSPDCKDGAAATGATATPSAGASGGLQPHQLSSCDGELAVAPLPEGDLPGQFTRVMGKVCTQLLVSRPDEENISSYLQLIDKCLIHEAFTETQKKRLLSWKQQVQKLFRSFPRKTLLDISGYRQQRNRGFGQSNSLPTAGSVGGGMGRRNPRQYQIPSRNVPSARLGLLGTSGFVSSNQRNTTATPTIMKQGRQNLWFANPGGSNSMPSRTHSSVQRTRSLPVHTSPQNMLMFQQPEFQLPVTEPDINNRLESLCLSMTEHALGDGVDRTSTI
inactive: [1] -0.032 | [2] -0.376 | [3] 0.005 | [4] 0.05 | [5] 0.014 | [6] -0.292 | [18] 1.12 | [19] 0.115 | [7] 0.07 | [8] 0.01 | [20] 0.039 | [9] -0.428 | [10] -0.01 | [11] 0.001 | [12] 0.04 | [13] 0.009 | [14] -0.032 | [16] 0.035
